# Several values for one entry are separate records, joined by “and”; a condition that tells them apart may be missing. Identical values can stand only once. Results filed as inconclusive are left out. A call without a number means that no potency is given here. Unmarked numbers belong to inactive results. Activity calls are given as the source filed them. The call rests on the fitted dose curve; in most records, active means well fitted inhibition curve with a large enough effect in the signal ratio in the repeat runs (not every such curve was filed as active); inconclusive means weak or mixed curves, or effect the other way; inactive means no such curve, though single readings can be large or run the other way; the % refers to the signal ratio.
# Molecular target: Glucocorticoid receptor (Homo sapiens) (UniProt P04150)
# Sequence (P04150 whole entry, looked up): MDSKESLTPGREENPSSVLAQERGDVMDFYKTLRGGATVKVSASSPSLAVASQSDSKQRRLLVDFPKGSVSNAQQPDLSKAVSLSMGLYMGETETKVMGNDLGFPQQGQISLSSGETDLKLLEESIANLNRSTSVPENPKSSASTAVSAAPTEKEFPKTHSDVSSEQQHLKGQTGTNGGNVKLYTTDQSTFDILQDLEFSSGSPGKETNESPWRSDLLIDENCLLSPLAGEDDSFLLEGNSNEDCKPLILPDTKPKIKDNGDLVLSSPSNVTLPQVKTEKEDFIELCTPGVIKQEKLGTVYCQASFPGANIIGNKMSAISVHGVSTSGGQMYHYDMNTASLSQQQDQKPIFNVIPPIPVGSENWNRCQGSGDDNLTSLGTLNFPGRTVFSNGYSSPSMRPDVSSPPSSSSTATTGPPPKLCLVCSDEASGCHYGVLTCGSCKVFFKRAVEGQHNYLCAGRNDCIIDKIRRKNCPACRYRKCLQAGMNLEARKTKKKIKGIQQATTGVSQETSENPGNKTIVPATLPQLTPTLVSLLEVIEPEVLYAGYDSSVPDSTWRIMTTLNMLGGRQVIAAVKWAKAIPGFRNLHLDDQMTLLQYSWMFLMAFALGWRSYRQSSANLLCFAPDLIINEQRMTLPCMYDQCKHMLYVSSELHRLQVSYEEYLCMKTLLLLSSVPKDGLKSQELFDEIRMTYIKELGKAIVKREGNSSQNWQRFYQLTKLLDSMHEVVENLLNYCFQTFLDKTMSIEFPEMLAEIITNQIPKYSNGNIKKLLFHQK
# Experiment: qHTS assay to identify small molecule antagonists of the glucocorticoid receptor (GR) signaling pathway (AID 720692)
# Settings: GR-bla HeLa, beta-lactamase FRET ratio, dexamethasone-stimulated, 18 h; series mostly up to 58.5 µM; activity change, negative = inhibition: at the top concentration
# Source text: U.S. Tox21 Program National Center for Advancing Translational Sciences [NCATS] NIH Chemical Genomics Center [NCGC] U.S. Environmental Protection Agency [EPA] National Institutes of Environmental Health Sciences [NIEHS] National Toxicology Program [NTP] U.S. Food and Drug Administration [FDA] Tox21 Assay Overview: The Glucocorticoid receptor (GR) is one of the members of the nuclear receptor family of ligand-dependent transcription factors. GR plays a critical role in carbohydrate, protein and lipid metabolisms and programmed cell death. CellSensor GR-bla HeLa cell line (Invitrogen) contains a beta-lactamase reporter gene under the control of the glucocorticoid response element stably integrated into HeLa cells, a cervical cancer cell line that expresses glucocorticoid receptor. The activation of the reporter gene under culture conditions can be detected by fluorescence intensity. This cell line has been used to screen the Tox21 10K compound library and to identify the compounds that inhibit the GR signaling.
# Tox21 Assay Protocol Summary: The GR-bla HeLa cells were dispensed at 1500 cells/5 ul/well in 1536-well black wall/clear bottom plates using a Multidrop Combi (ThermoFisher Scientific, Waltham, MA) dispenser. After the assay plates were incubated at a 37 C/5% CO2 incubator for 4 hours, 23 nL of compounds dissolved in DMSO, positive controls or DMSO only was transferred to the assay plate by a pintool station (Kalypsys, San Diego, CA), followed by addition of 1 uL of dexamethasone (5 nM, final concentration in the well). The plates were incubated at 37 C for 18 hours. After 1 uL of LiveBLAzerTM B/G FRET substrate was added using a Flying Reagent Dispenser (Aurora Discovery, San Diego, CA), the plates were incubated at room temperature for 2 hours, and fluorescence intensity was measured by an Envision plate reader (PerkinElmer, Shelton, CT).
# Potency means the concentration at half of the fitted maximal effect.
Compound,Potency,"activity change, negative = inhibition [%]"
CCCCCCCCCCn1cc[n+](C)c1,15.6 µM (active) and 39.1 µM (active),–
CC[N+](CC)(CC)CC,inactive,–
O=C(O)C(Cl)Cl,inactive,–
COP(=O)(OC)C(O)C(Cl)(Cl)Cl (centres undefined),–,-17.9
CCCn1cc[n+](C)c1,inactive,–
CNC,inactive,–
Nc1ccc(-c2ccc(N)c(Cl)c2)cc1Cl,19.6 µM (active) and 11.5 µM (active) and 19.5 µM (active),–
C[N+](C)(C)Cc1ccccc1,inactive,–
CCC(=O)C(CC(C)N(C)C)(c1ccccc1)c1ccccc1 (centres undefined),inactive,–
Nc1ccccc1,inactive,–
CC[N+]1(C)CCCC1,inactive,–
C1CCC(NC2CCCCC2)CC1,inactive,–
O=C(O)CCl,inactive,–
O=C(O)c1nc(Cl)ccc1Cl,inactive,–
C=CCOC(Cn1ccnc1)c1ccc(Cl)cc1Cl (centres undefined),–,-1.05
Cc1cc(Cl)ccc1N,inactive,–
CCCCCCCCCCCCn1cc[n+](C)c1,–,-22

Compound,Potency,"activity change, negative = inhibition [%]"
Nc1ccc(-c2ccc(N)cc2)cc1,inactive,–
O=c1nc(O)n(Cl)c(=O)n1Cl,inactive,–
CCCCCCCCCCCCOS(=O)(=O)O,inactive,–
CCCCCCCCCCCCCCCCn1cc[n+](C)c1,–,-12.1
OCCOc1ccccc1,inactive,–
O=c1[nH]c(=O)n(Cl)c(=O)n1Cl,inactive,–
CCNc1nc(Cl)nc(NCC)n1,inactive,–
Nc1ccc(Cl)cc1,inactive,–
O=C(O)COc1ccc(Cl)cc1Cl,inactive,–
COc1ccc(N)cc1,inactive,–
O=[N+]([O-])c1ccccc1O,inactive,–
N#CS,inactive,–
CC(Cl)(Cl)C(=O)O,inactive,–
CCCC[n+]1cccc(C)c1,inactive,–
O=P1(N(CCCl)CCCl)NCCCO1 (centres undefined),inactive,–
O=[N+]([O-])O,inactive,–
Cc1cc(Cl)ccc1OCC(=O)O,inactive,–

# Reference: PubChem BioAssay (Tox21)
